{"source": "PubChem BioAssay AID720549", "about": "(National Center for Advancing Translational Sciences (NCATS), 2013)", "molecular_target": "RecQ-like DNA helicase BLM (Homo sapiens) (UniProt P54132)", "sequence (P54132 whole entry, looked up)": "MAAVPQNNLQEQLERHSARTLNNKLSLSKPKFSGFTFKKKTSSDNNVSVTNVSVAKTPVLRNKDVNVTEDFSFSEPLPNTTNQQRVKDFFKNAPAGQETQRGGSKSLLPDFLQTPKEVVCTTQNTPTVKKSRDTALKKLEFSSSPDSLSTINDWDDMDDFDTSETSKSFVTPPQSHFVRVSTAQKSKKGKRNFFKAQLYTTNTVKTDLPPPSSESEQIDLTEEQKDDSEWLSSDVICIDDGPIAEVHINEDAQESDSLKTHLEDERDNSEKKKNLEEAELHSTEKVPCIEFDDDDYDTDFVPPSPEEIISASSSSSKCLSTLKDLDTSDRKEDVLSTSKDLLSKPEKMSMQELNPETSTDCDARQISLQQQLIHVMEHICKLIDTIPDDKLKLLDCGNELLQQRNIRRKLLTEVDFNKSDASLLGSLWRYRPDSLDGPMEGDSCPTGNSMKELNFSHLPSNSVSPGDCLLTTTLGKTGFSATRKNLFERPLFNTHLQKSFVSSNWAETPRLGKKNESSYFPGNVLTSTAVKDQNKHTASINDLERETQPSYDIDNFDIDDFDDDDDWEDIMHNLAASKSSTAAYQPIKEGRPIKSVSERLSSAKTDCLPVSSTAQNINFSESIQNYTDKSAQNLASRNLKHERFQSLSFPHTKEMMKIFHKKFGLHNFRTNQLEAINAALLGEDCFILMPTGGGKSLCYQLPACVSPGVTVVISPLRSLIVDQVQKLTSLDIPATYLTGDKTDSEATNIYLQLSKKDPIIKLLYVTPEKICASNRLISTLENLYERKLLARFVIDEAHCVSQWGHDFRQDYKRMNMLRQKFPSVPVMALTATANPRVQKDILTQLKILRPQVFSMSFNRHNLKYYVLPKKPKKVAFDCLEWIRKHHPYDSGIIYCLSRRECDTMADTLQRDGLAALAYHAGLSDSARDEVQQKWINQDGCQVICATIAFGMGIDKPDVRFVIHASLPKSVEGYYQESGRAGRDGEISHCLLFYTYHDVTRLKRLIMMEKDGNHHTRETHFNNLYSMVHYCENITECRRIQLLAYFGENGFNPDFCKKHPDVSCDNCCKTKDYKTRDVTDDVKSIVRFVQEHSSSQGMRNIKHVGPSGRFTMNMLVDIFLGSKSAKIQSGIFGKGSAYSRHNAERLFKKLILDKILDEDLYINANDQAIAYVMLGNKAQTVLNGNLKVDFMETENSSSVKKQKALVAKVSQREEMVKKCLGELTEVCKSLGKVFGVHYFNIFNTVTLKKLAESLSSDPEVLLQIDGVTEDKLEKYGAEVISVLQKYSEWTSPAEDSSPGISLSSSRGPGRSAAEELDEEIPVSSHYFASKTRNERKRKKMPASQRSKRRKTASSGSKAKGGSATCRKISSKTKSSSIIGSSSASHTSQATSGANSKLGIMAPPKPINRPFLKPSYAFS", "test": "qHTS for Inhibitors of Bloom's syndrome helicase (BLM): Helicase ATPase Orthogonal Confirmatory Assay for SAR", "conditions": "purified BLM helicase ATPase activity assay; series mostly up to 57.1 µM", "excerpt": "Human RecQ DNA helicases participate in maintenance of genome stability and DNA repair. While other types of helicases have been explored as targets for drug development, members of the RecQ family have remained less well characterized. Mutations of the Bloom helicase gene have been associated with the rare human genetic disease called Bloom syndrome. […] Moreover, identified inhibitors can be used in cells and animal models to examine the consequences of inhibition on the survival of cancer cells where it has been shown that BLM plays an important role.\nA fluorescence-based, biochemical assay in 1536 well format was developed to evaluate inhibition of BLM DNA unwinding activity. This assay was used to screen the MLPCN library. […] This luminescence assay employs a purified BLM enzyme and a single stranded BLM oligo substrate ([…]). For this assay increase in luminescence signal is greater than or equal to 700 RLU. […]\nThree microliter of reaction buffer (25mM Tris-HCl pH 8.0, 50mM NaCl, 2mM MgCl2, 1mM DTT, and 0.01% Tween- 20, and 2nM BLM enzyme) was dispensed into a 1536-well assay plates (Greiner, solid white medium-binding) via Aurora Discovery BioRAPTR Flying Reagent Dispenser (FRD). […] After 30 min at room temperature, the luminescence signal was detected using the ViewLux CCD imager. […]", "note": "Records with an inconclusive call do not appear. Active and inactive are the calls of the source. The call rests on the fitted dose curve; in most records, active means well fitted inhibition curve with a large enough effect; inconclusive means small, poorly fitted or top-dose-only effect; inactive means flat fitted curve, though single readings scatter."}
{"smiles": "N#Cc1ccc(NC(=O)Nc2nnc(-c3ccncc3)s2)cc1C(F)(F)F", "values": [{"measurement": "outcome", "result": "inactive"}]}
